Experimental data taken from PubChem BioAssay (NCATS).
Several values for one entry are separate records, joined by “and”; a condition that tells them apart may be missing. Equal entries are not always repeated. Results filed as inconclusive are left out. Activity calls are given as the source filed them. Unless noted, calls follow the shape of the dose curve; as a rule, active = well fitted curve in the direction sought with a large enough effect; inconclusive = small, poorly fitted or top-dose-only effect, or another doubt; inactive = no such curve, though single readings can be large; an effect the other way counts as inactive or inconclusive.

What was measured:
[1] = AP1 Signaling Pathway (AID 357; active = well fitted curve in either direction with a large enough effect, not every such curve was filed as active;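 also: ME-180 reporter cells stimulated with EGF at its EC50 level; % is scaled to controls: 0 for no effect and ±100 for the full control effect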); conditions: ME-180 AP-1-bla reporter, EGF-induced, beta-lactamase ratio, 5 h; at 38 µM (top of the series)
Summary of the method: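 AP-1-bla ME-180 cells, Opti-MEM + 0.5% dialyzed FBS, plated overnight 37 °C. Cpd titration + EC50 EGF, 5 h 37 °C. CCF4 2.5 h RT; ex 405, em 460/530 ratio → %activity, AC50.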

[2] = Stat Signaling Pathway (AID 446; active = well fitted curve in either direction with a large enough effect, not every such curve was filed as active;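 also: ME-180 cervical cancer cells given 40 pM IL-6 alongside compound; SIE-controlled beta-lactamase reporter measured as 460/530 nm FRET emission ratio; % is scaled to controls: 0 for no effect and ±100 for the full control effect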); conditions: ME-180 SIE beta-lactamase reporter, IL-6 stimulated, 5 h; at 38 µM (top of the series)
Summary of the method: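 Emission at 460 and 530 nm (excitation 405 nm) reports SIE-controlled beta-lactamase in ME-180 cells. Cells received compound with 40 pM IL-6 for 5 hrs at 37 C; data scaled between 300 pM IL-6 and 125 nM JAK-inhibitor controls.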

[3] = target: Glucocorticoid receptor (Homo sapiens) (UniProt P04150); experiment: GR-GFP Redistribution (AID 450;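 active = compounds whose dose series gives a full or clear partial fitted curve of increased nuclear translocation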; also: potency is read from the fitted curve at half-maximal effect); conditions: U2OS GR-GFP nuclear translocation, laser cytometry, 2 h
[4] = target: Glucocorticoid receptor (Homo sapiens) (UniProt P04150); experiment: GR-EFC Redistribution (AID 451; calls by dose curve; also: potency is read from the fitted curve at half-maximal effect); conditions: CHO-K1 GR-EFC translocation, beta-gal luminescence, 2 h
Summary of the method: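 CHO-K1 cells expressing nuclear EA and GR-ED fragments of b-gal; compounds titrated up to 46 uM final, 2 h at 37 C. GR nuclear translocation read as complemented b-gal luminescence after 1 h RT detection.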

[5] = target: Mitogen-activated protein kinase 10 (Mus musculus) (UniProt Q61831); experiment: JNK3 AlphaScreen Assay (AID 530; active = well fitted curve in either direction with a large enough effect, not every such curve was filed as active;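 also: kinase came from lysate of stimulated human HepG2 cells; signal reports phosphorylation of biotinylated GST-cJun 1-79 at Ser73 with 10 µM ATP; % is scaled to controls: 0 for no effect and ±100 for the full control effect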)
Summary of the method: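 HepG2 lysate (IL-1b/TNFa pre-activated) + biotin-GST-cJun 1-79 + anti-pSer73 cJun; cpd titration, 15 min RT; ATP 10 uM start; Tris pH 7.6, MgCl2, DTT, vanadate; beads in EDTA buffer; AlphaScreen.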

[6] = target: Guanine nucleotide-binding protein G(i) subunit alpha-1 (Homo sapiens) (UniProt P63096); experiment: qHTS Assay for Inhibitors of RGS12 GoLoco Motif Activity (Green Fluorophore) (AID 879);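 also: 0% = labeled peptide with Gαi1 and full inhibition = labeled peptide alone without protein; negative values mean loss of peptide binding seen as reduced polarization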
Summary of the method: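 A drop in FITC polarization marked displacement of the FITC-tagged RGS12 GoLoco peptide (10 nM) from Gαi1 (50 nM). Compounds were incubated 10 min at room temperature in Tris pH 7.5 buffer containing 150 mM NaCl, 0.1 mM GDP and 0.05% NP40; unlabeled peptide titration served as control.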

[7] = target: Cytochrome P450 3A4 (Homo sapiens) (UniProt P08684); experiment: qHTS Assay for Inhibitors and Substrates of Cytochrome P450 3A4 (AID 884); also: nearly all actives have a fitted effect of over 50% in size; also: potency is read from the fitted curve at half-maximal effect
Summary of the method: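 Luminescent readout of luciferin produced by CYP3A4 (20 nM) dealkylation of Luciferin-PPXE, 25 uM (its KM). NADPH-driven reaction ran 60 min at RT after 10 min compound preincubation; data scaled to 57 uM ketoconazole as 100% inhibition.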

[8] = target: Cytochrome P450 3A4 (Homo sapiens) (UniProt P08684); experiment: qHTS Assay for Activators of Cytochrome P450 3A4 (AID 885); also: nearly all actives have a fitted effect of over 65% in size
Summary of the method: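 Activators are scored by enhanced luminescence from CYP3A4 conversion of luciferin-PPXE (25uM, equal to KM) to luciferin, after 60 min at RT with an NADPH-regenerating system.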

[9] = target: Cytochrome P450 2D6 (Homo sapiens) (UniProt P10635); experiment: qHTS Assay for Inhibitors and Substrates of Cytochrome P450 2D6 (AID 891); also: potency is read from the fitted curve at half-maximal effect; nearly all actives have a fitted effect of over 60% in size
Summary of the method: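 Luminescent read-out of luciferin formed by 5 nM human CYP2D6 demethylating 30 uM Luciferin-ME EGE (Km level) over 60 min at room temperature after NADPH regeneration addition. Data normalized to full inhibition by 1.43 uM quinidine.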

[10] = qHTS Assay for Identification of Small Molecule Antagonists for NFkB Signaling Pathway (AID 895; active = well fitted inhibition curve with a large enough effect in the signal ratio, with a control signal flat, not every such curve was filed as active; the % refers to the signal ratio; also: % is scaled to controls: 0 for no effect and ±100 for the full control effect)
Summary of the method: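 ME-180 NFkB-bla cells (beta-lactamase under NFkB response element), plated overnight, treated with compound then 10 pM TNF alpha (about EC50) for 5 hrs at 37 C. LiveBLAzer FRET read at 460/530 nm emission, 405 nm excitation.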

[11] = target: Cytochrome P450 2C19 (Homo sapiens) (UniProt P33261); experiment: qHTS Assay for Inhibitors and Substrates of Cytochrome P450 2C19 (AID 899); also: potency is read from the fitted curve at half-maximal effect; nearly all actives have a fitted effect of over 60% in size
Summary of the method: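 5 nM human CYP2C19 with 10uM Luciferin-H EGE (at KM) in 50mM KPO4, compound preincubated 10 min at 37C, then NADPH regeneration for 60 min at 37C. Luciferin read by luminescence after detection reagent; normalized to 57uM ketoconazole as full inhibition.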

[12] = target: Muscarinic acetylcholine receptor M1 (Rattus norvegicus) (UniProt P08482); experiment: qHTS Assay for Antagonists of Acetylcholine Muscarinic M1 Receptor: Kinetic Measurement of Intracellular Calcium Response (AID 943); also: potency is read from the fitted curve at half-maximal effect; nearly all actives have a fitted effect of over 75% in size
Summary of the method: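 Read-out: peak over basal Fluo-4 fluorescence, kinetic at 1 Hz for 4 min after EC80 carbachol (100 nM final). Rat M1-CHO cells, dye loaded 1 h at 37C, compound added 10 min before agonist.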

[13] = target: Muscarinic acetylcholine receptor M1 (Rattus norvegicus) (UniProt P08482); experiment: qHTS Assay for Antagonists of Acetylcholine Muscarinic M1 Receptor: Measurement of IP-One Response (AID 944); also: potency is read from the fitted curve at half-maximal effect; nearly all actives have a fitted effect of over 75% in size
Summary of the method: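 Read-out: HTRF competition between d2-IP1 and Eu-cryptate anti-IP1 antibody, emission 620 and 665 nm. Stimulus was carbachol, EC80 (200 nM), for 30 min in M1-CHO cells (rat receptor), after 10 min compound pre-treatment.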

[14] = target: Pyruvate kinase (Leishmania mexicana) (UniProt Q27686); experiment: qHTS Validation Assay for Inhibitors of Leishmania Mexicana Pyruvate Kinase (AID 945);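 also: 0% = DMSO only neutral control wells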
Summary of the method: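 Read-out: luminescence from PKLight stop/detection reagent, data normalized to DMSO. Reaction: 0.2 nM E451W LmPYK, 0.5 mM PEP, 0.1 mM ADP, pH 7.2, 1 h room temperature.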

[15] = target: Pyruvate kinase PKM (Homo sapiens) (UniProt P14618); experiment: qHTS Assay for Activators of Human Muscle Pyruvate Kinase (AID 954; active = well fitted curve in the direction sought with a large enough effect, not every such curve was filed as active;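 also: 0% = uninhibited enzyme and -100% = no enzyme or full thiadiazolimine inhibition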)
Summary of the method: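 PKM2, human, >95% pure, 0.1 nM; PEP 0.5 mM (Km), ADP 0.1 mM; 50 mM imidazole pH 7.2, 50 mM KCl, 0.01% Tween 20, 0.05% BSA; 1 h RT; luciferase luminescence readout.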

[16] = target: alpha-glucosidase (Oryza sativa, rice) (UniProt Q653V4); experiment: Counterscreen for Glucocerebrosidase Inhibitors: qHTS Assay for Rice alpha-Glucosidase at pH 5.0 (AID 997);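 also: 0% = full activity with enzyme and -100% = basal without enzyme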
Summary of the method: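 Endpoint fluorogenic assay at pH 5.0: compounds (0.7 nM to 77 uM) titrated against 4 nM rice enzyme and 400 uM 4-MU-alpha-glucoside for 20 min at room temperature; NaOH/glycine stop, read ex 365/em 440 nm, Hill-fitted AC50.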

[17] = target: DNA dC->dU-editing enzyme APOBEC-3G (Homo sapiens) (UniProt Q9HC16); experiment: qHTS for inhibitors of Vif-A3G interactions: Validation (AID 588379); also: 0% is about no effect
Summary of the method: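 Yellow fluorescence (Ex 488, Em 500-530) of Vif-coexpressing HeLa A3G-eYFP cells, scanned by Acumen cytometer, reports blocked A3G degradation. Cells plated at 700/well overnight at 37 deg C before compound addition, then a further overnight compound incubation at 37 deg C.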

[18] = test system: Zika virus NS2B-NS3 protease; experiment: Primary screen GU AMC qHTS for Zika virus inhibitors (AID 1347154); also: nearly all actives have a fitted effect of over 70% in size; also: potency is read from the fitted curve at half-maximal effect;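 as to activity change, negative = inhibition: 0% = no-inhibitor control and -100% = no-enzyme control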
Summary of the method: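 Unlinked Zika NS2B hydrophilic domain–NS3 protease complex at 25 nM in 10 mM Tris-HCl pH 8.0, 0.01% Tween 20, with an AMC peptide substrate. Fluorescence change (340/450 nm) over 15 min at room temperature, normalized to controls, fitted to 4-parameter Hill.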

[19] = target: Cytochrome P450 1A2 (Homo sapiens) (UniProt P05177); experiment: p450-cyp1a2 (AID 410; calls by dose curve; also: potency is read from the fitted curve at half-maximal effect;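 as to activity change, negative = inhibition: -100% = full effect of reference inhibitor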)
Summary of the method: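 20nM CYP1A2, 100uM Luciferin-ME (=Km), 100mM KPO4; cpd 10 min RT; +NADPH regen, 60 min RT; stop/detect 20 min; luminescence. Normalized to furafylline 57 uM = full inhibition.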

[20] = target: 3',5'-cyclic-AMP phosphodiesterase 4B (Homo sapiens) (UniProt Q07343); experiment: qHTS Assay for Inhibitors of PDE-IV (AID 607; active = well fitted activation curve with a large enough effect in the main read-out, with a control signal flat, not every such curve was filed as active; also: % of control where 0% means no effect)
Summary of the method: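 The readout is membrane depolarisation from a cAMP-sensing CNG channel, detected with a potential dye at ex 535/em 590. Cells were HEK293-derived (endogenous PDE-IV) at 1000 cells/well, titrated up to 22.9 uM final.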

[21] = target: Ubiquitin carboxyl-terminal hydrolase 1 (Homo sapiens) (UniProt O94782); experiment: Inhibitors of USP1/UAF1: Pilot qHTS (AID 504865); also: nearly all actives have a fitted effect of over 35% in size; also: potency is read from the fitted curve at half-maximal effect
Summary of the method: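 Deubiquitinase activity followed as kinetic rhodamine fluorescence release from 150 nM Ub-Rho. 1 nM USP1/UAF1 with compound, after 15 min room-temperature preincubation, in HEPES pH 7.8 buffer containing TCEP, EDTA, BSA and Tween-20.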

[22] = target: Cytochrome P450 2C9 (Homo sapiens) (UniProt P11712); experiment: qHTS Assay for Inhibitors and Substrates of Cytochrome P450 2C9 (AID 883); also: nearly all actives have a fitted effect of over 60% in size; also: potency is read from the fitted curve at half-maximal effect
Summary of the method: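 Human CYP2C9 (10nM) with Luciferin-H at 100uM (its KM) in 25mM KPO4; compound preincubated 10 min at 37C, then NADPH regeneration for 60 min at 37C. Luciferin read by luminescence after detection reagent; normalized to 57uM sulphaphenazole as full inhibition.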

Chain of Cytochrome P450 1A2 (Homo sapiens) (P05177 whole entry, looked up): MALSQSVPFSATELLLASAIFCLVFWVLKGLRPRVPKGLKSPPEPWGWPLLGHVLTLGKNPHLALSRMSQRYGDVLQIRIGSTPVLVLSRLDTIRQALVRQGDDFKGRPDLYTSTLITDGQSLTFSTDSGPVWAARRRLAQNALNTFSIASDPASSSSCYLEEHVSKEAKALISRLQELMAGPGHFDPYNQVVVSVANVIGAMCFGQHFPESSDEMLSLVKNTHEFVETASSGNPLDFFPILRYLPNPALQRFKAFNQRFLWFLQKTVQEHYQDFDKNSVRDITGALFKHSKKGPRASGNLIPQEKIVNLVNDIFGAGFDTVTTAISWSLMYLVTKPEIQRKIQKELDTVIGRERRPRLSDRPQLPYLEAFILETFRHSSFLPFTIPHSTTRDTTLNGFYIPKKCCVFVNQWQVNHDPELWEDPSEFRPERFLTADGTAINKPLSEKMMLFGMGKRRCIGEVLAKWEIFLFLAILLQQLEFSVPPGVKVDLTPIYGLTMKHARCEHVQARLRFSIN
Chain of Cytochrome P450 3A4 (Homo sapiens) (P08684 whole entry, looked up): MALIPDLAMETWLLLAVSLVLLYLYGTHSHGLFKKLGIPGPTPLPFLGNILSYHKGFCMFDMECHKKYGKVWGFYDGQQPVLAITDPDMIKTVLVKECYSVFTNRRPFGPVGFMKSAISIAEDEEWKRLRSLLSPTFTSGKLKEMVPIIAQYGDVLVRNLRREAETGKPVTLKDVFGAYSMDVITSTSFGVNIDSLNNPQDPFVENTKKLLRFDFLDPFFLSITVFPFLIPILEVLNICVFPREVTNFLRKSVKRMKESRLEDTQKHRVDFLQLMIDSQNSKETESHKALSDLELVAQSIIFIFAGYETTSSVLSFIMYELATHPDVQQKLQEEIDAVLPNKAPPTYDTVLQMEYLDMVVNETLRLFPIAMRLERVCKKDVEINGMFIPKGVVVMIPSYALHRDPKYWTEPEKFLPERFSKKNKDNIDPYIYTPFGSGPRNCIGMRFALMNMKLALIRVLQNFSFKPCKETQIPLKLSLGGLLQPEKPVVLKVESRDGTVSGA
Chain of Cytochrome P450 2D6 (Homo sapiens) (P10635 whole entry, looked up): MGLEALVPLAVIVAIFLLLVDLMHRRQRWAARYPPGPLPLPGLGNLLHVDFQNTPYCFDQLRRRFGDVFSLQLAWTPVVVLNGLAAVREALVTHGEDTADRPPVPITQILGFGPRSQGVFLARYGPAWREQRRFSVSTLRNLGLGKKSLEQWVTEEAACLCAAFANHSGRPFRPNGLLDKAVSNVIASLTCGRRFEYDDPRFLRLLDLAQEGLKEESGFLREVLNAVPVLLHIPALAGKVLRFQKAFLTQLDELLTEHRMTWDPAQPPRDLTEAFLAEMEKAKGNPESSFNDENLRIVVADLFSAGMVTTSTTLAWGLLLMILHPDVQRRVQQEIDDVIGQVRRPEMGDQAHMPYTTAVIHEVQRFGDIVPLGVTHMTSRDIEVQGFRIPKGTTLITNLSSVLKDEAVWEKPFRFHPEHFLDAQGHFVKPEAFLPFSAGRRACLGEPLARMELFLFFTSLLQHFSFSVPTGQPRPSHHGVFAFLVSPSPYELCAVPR
Chain of Ubiquitin carboxyl-terminal hydrolase 1 (Homo sapiens) (O94782 whole entry, looked up): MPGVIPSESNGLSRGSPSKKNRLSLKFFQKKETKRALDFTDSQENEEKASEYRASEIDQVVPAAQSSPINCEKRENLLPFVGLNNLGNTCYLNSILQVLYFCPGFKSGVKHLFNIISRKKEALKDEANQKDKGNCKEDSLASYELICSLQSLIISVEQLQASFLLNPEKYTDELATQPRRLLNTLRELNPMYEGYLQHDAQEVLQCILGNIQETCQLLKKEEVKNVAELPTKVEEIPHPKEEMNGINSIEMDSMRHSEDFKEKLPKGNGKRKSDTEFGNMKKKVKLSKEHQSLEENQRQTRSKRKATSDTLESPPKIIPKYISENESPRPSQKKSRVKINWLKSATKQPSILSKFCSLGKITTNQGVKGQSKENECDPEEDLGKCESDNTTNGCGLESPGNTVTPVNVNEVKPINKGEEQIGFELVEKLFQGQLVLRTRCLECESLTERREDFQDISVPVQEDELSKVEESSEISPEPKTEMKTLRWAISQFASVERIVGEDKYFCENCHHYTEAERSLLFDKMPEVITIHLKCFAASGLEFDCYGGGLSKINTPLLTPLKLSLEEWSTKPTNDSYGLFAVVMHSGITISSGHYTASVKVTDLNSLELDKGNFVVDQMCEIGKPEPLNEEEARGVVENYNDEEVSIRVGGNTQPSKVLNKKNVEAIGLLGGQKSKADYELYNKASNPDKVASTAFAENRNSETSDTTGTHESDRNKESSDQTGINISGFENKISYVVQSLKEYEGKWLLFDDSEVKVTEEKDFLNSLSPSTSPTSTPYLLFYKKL
Chain of Glucocorticoid receptor (Homo sapiens) (P04150 whole entry, looked up, the tested form may be a part): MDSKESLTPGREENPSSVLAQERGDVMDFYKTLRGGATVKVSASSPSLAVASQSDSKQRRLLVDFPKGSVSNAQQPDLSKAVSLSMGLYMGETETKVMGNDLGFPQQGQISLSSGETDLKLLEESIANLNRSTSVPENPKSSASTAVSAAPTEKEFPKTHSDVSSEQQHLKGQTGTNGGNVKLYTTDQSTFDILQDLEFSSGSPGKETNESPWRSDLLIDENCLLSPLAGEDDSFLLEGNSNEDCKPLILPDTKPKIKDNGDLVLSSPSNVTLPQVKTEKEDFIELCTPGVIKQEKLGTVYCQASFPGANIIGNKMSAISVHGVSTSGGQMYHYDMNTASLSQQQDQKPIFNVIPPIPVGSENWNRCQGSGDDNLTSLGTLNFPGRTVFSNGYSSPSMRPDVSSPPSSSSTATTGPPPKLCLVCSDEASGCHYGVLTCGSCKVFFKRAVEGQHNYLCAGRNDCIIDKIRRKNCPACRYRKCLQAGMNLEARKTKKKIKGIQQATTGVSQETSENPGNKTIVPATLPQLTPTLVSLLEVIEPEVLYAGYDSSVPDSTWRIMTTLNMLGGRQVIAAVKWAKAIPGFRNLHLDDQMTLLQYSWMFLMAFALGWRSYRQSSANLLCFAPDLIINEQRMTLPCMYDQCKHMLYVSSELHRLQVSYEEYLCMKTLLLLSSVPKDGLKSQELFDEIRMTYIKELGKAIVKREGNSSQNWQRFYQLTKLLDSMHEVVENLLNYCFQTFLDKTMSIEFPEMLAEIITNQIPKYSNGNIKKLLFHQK
Chain of Cytochrome P450 2C19 (Homo sapiens) (P33261 whole entry, looked up): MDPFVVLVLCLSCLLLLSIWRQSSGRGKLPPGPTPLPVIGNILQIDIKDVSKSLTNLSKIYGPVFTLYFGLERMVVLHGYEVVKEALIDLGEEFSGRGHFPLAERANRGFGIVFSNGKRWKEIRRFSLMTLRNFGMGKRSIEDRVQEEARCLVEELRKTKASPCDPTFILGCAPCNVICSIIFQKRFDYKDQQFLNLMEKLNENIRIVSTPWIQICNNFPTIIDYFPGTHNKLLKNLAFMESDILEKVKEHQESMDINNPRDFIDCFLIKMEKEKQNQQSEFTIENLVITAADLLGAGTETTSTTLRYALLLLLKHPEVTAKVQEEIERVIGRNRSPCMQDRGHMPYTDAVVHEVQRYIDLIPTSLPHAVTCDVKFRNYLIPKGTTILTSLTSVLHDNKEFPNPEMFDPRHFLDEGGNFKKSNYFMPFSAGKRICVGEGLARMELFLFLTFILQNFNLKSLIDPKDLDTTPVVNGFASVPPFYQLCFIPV
Chain of DNA dC->dU-editing enzyme APOBEC-3G (Homo sapiens) (Q9HC16 whole entry, looked up): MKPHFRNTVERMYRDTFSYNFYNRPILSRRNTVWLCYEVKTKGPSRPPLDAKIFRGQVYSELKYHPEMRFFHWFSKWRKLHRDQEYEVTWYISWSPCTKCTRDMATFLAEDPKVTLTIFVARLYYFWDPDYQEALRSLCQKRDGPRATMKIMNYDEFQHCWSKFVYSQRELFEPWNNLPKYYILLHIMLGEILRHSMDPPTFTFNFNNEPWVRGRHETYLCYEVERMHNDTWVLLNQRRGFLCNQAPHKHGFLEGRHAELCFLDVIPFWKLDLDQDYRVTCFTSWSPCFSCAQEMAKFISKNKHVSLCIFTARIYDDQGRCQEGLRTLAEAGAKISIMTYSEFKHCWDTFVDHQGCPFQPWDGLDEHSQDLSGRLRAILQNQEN
Chain of 3',5'-cyclic-AMP phosphodiesterase 4B (Homo sapiens) (Q07343 whole entry, looked up): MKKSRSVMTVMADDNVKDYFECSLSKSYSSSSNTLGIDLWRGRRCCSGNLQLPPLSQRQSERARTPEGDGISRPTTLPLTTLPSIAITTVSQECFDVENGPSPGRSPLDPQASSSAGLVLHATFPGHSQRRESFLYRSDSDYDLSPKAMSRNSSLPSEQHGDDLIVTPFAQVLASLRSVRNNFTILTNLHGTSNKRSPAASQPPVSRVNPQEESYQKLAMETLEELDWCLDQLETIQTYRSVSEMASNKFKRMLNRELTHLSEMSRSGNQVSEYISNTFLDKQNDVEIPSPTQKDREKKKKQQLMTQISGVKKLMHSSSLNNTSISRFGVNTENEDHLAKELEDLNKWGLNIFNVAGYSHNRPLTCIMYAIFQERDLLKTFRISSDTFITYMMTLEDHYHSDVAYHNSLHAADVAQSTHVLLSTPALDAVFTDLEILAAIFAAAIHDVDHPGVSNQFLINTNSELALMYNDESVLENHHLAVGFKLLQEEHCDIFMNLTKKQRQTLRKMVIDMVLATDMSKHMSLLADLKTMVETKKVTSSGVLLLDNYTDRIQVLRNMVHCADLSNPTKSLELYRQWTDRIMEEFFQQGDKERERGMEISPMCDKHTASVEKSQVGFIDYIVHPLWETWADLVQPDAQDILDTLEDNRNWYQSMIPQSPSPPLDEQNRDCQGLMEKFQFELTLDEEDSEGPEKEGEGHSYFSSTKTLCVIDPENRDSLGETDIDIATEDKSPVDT

COc1cccc(OC)c1OCCNC[C@@H]1COc2ccccc2O1
active: Potency [7] 2 µM and 2.51 µM | Potency [9] 251 nM | Potency [11] 794 nM | Potency [12] 10 µM | Potency [13] 17.8 µM
inactive: activity change, negative = inhibition [1] -5.1% | activity, negative = inhibition [2] 9.55% | Potency [3] > 46 µM | Potency [4] > 46 µM | Potency [5] | outcome [6] | Potency [8] | Potency [10] | Potency [14] | outcome [15] | outcome [16] | Potency [17] | Potency [18]

CC(C)[C@@H]1C(=O)N(S(C)(=O)=O)[C@H]2CCN(C(=O)/C=C\CN3CCCCC3)[C@@H]12
inactive: Potency [19] | Potency [3] > 46 µM | Potency [5] | Potency [20] | Potency [21] | Potency [17] | Potency [18]

O=C(NCCCN1CCCCCC1)[C@@H](c1ccccc1)C1CCCCC1
active: Potency [19] 31.6 µM | Potency [7] 3.98 µM | Potency [9] 631 nM
inactive: Potency [3] > 46 µM | Potency [8] | Potency [21] | Potency [17] | Potency [18]

CNc1ncnc2c1ncn2[C@H]1C[C@H](OP(=O)(O)O)[C@H](COP(=O)(O)O)O1
inactive: Potency [3] > 46 µM | Potency [4] > 46 µM | Potency [5] | Potency [21] | Potency [17] | Potency [18]
active: Potency [9] 5010 nM

CCCCCCCC/C=C\CCCCCCCC(=O)N[C@@H](CO)Cc1ccc(O)cc1
active: Potency [9] 126 nM | Potency [21] 22.4 µM
inactive: Potency [3] > 46 µM | Potency [4] > 46 µM | Potency [22] | Potency [8] | Potency [17] | Potency [18]

O=C(c1ccc(F)cc1)C1CCN(CCCCc2ccccc2)CC1
inactive: Potency [3] > 46 µM | Potency [4] > 46 µM | Potency [5] | Potency [7] | Potency [21] | Potency [17] | Potency [18]
active: Potency [9] 12.6 nM

c1ccc(N2CCN(CCCOc3ccc4c(c3)OCO4)CC2)cc1
active: Potency [19] 12.6 µM | Potency [7] 3.16 µM | Potency [9] 126 nM | Potency [11] 5010 nM
inactive: Potency [3] > 46 µM | Potency [4] > 46 µM | Potency [5] | Potency [8] | Potency [21] | Potency [17] | Potency [18]

N[C@@H](C(=O)O)c1ccc(C(=O)O)c(O)c1
inactive: Potency [3] > 46 µM | Potency [4] > 46 µM | Potency [5] | Potency [20] | Potency [21] | Potency [17]
active: Potency [18] 23.8 µM

N=C(C[C@@H](O)COc1ccccc1-c1ccccc1)N1CCCCC1
inactive: Potency [3] > 46 µM | Potency [4] > 46 µM | Potency [5] | Potency [21] | Potency [17] | Potency [18]

Clc1cccc(Nc2nnc(-c3ccccc3)c3ccccc23)c1
active: Potency [19] 1.26 µM | Potency [22] 3.98 µM | Potency [11] 794 nM
inactive: Potency [3] > 46 µM | Potency [5] | Potency [8] | Potency [17] | Potency [18]
